About 83,000 compounds went through this panel and 20% of them were active in at least one assay; those are over-represented in the sample as a whole.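 The test compound was applied at a single concentration to cells in 96-well plates for 48 hours, and percent growth was recorded.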 Values without a mark were called inactive. Calls of active or inactive are those of the source. Rule for the calls: active = growth percent below 10; inactive = the rest.
Experiments:
Experiment in all cases: NCI-60 one-dose screen, 48 h (100 = growth as untreated, 0 = no growth, -100 = all killed)
Settings in all cases: 10 µM unless noted
NCI-H23 lung = tested on: NCI-H23 lung
NCI-H226 lung = tested on: NCI-H226 lung
NCI-H322M lung = tested on: NCI-H322M lung
HOP-62 NSCLC = tested on: HOP-62 NSCLC
NCI-H460 lung = tested on: NCI-H460 lung
HOP-92 NSCLC = tested on: HOP-92 NSCLC
A549/ATCC NSCLC = tested on: A549/ATCC NSCLC
786-0 renal = tested on: 786-0 renal
COLO 205 colon = tested on: COLO 205 colon
NCI-H522 lung = tested on: NCI-H522 lung

Row | Compound | growth (NCI-H23 lung) | growth (NCI-H226 lung) | growth (NCI-H322M lung) | growth (HOP-62 NSCLC) | growth (NCI-H460 lung) | growth (HOP-92 NSCLC) | growth (A549/ATCC NSCLC) | growth (786-0 renal) | growth (COLO 205 colon) | growth (NCI-H522 lung)
1 | COc1ccc(C[C@H](N)C(=O)N[C@@H]2[C@@H](CO)OC(n3cnc4c(N(C)C)ncnc43)[C@@H]2O)cc1 (stereo not given in full) | -39.4% (active) | -65.2% (active) | -65.2% (active) | -57.8% (active) | -67% (active) | -67.1% (active) | -57.9% (active) | -87.6% (active) | -63.2% (active) | –
2 | Nc1ncnc2c1ncn2C1OC(COC(c2ccccc2)(c2ccccc2)c2ccccc2)C(O)C1O (stereo not given) | 89.8% | 92.1% | 96.5% | 95.2% | 25.9% | 86.6% | 94.3% | 99.1% | 99.4% | –
3 | O=C1/C(=C/c2cccc3cnccc23)Cc2cc(F)ccc21 | 87.7% | 73.8% | 93.9% | 65.1% | 95.9% | 75.3% | 98.7% | 97.4% | 81.8% | –
4 | NC(N)=N/N=C/c1ccc([N+](=O)[O-])cc1 | 91.4% | 101% | 93.5% | 104% | 104% | 104% | 109% | 103% | 113% | –
5 | Cc1ccc(/C=C2/C(=O)Nc3cc(Cl)c(-c4csc(N)n4)cc32)cc1 | 75% | 80.8% | 81.4% | 71.7% | 81.1% | 79.4% | 74.1% | 87.8% | 82.1% | –
6 | C=C1C(=O)O[C@H]2[C@H]1CC/C(COC(=O)OC/C1=C/CC[C@@]3(C)O[C@H]3[C@H]3OC(=O)[C@@H](CN(C)C)[C@@H]3CC1)=C\CC[C@@]1(C)O[C@@H]21 | 47.6% | -49.6% (active) | 88% | 89.2% | 80.1% | – | 73.4% | -49.7% (active) | -43.2% (active) | -48.5% (active)
7 | COc1ccc(-c2cc(-c3nnc(SC/C(=N\O)c4ccccc4)n3-c3ccccc3)c3ccccc3n2)cc1 | 94.6% | 96.2% | 101% | 91.1% | 104% | – | 96.8% | 113% | 91.1% | 87.2%
8 | COc1cc(/C=C2/Oc3cc4occc4c(OC)c3C2=O)ccc1OCC(=O)Nc1ccncc1 | 94.1% | 95% | 97.3% | 85.7% | 104% | – | 101% | 101% | 107% | 85.4%
9 | C=C(C)[C@@H]1C/C=C(\COC(=O)[C@H](OC(C)=O)C(NC(=O)c2ccccc2)c2ccccc2)CC[C@H]2O[C@]2(C)CC/C=C(\C)CC1 (stereo not given in full) | 73.7% [5 µM] | 81% [5 µM] | 71.6% [5 µM] | 75.3% [5 µM] | 64.2% [5 µM] | – | 73.1% [5 µM] | 65.7% [5 µM] | 92% [5 µM] | 57.3% [5 µM]
10 | CC(C)CNCC(=O)Nc1ccc(Cc2ccc(NC(=O)CNCC(C)C)cc2)cc1 | 84% | 68.6% | 78.2% | 59.1% | 43.1% | – | 65% | 42.8% | 53.8% | –
11 | COc1ccc(-c2nn(-c3cccc(Cl)c3)cc2-c2cc(-c3ccc(Br)cc3)[nH]c(=O)c2C#N)cc1 | 86.8% | 84% | 83.9% | 93.8% | 48.9% | – | 68.2% | 102% | 104% | 74.7%
12 | O=C(Nc1ccc(-n2ccc3c(NC(=O)c4ccccc4)nccc32)cc1)c1ccc(Cl)c(C(F)(F)F)c1 | 64% | 69.9% | 66.1% | 53.9% | -67% (active) | – | -29.9% (active) | 22.9% | 37.2% | -0.6% (active)
13 | CC(C)Cn1cnc2c3ccccc3nc(NCn3nc(-c4cc(Cl)cc(Cl)c4Cl)oc3=S)c21 | 80.4% | 99% | 91.6% | 66.4% | 110% | – | 99.9% | 75.5% | 97.5% | 74%
14 | O=C(NCCNc1nccc(-c2c(-c3cccc(O)c3)nc3sccn23)n1)Nc1cccc(C(F)(F)F)c1 | 96.2% | 97% | 76.8% | 83.5% | 80.1% | – | 39.3% | 79.4% | 53.2% | -5.9% (active)
15 | COc1ccc(C(=O)Cn2cnc3c(Nc4cc(C(=O)Nc5ccc(N6CCN(CCO)CC6)cc5)ccc4C)ncnc32)cc1 | 98.2% | 96.9% | 101% | 97.3% | 108% | – | 108% | 98.5% | 104% | 87.8%
16 | COc1ccc(/C=C2/C(=O)Nc3cc(Cl)c(-c4csc(N)n4)cc32)cc1 | 58% | 69.2% | 68.3% | 50.1% | 42.7% | – | 48.5% | 62.3% | 33.7% | 21.6%
17 | COc1ccc(-c2nnc(SCC(=O)Nc3ccc(C(=O)/C=C/c4ccc(OC)c(OC)c4)cc3)o2)cc1 | 91.9% | 86.2% | 94.6% | 73.6% | 95.1% | – | 77.7% | 106% | 102% | 68.4%
18 | CCOC(=O)C(C)(CSSCC(C)(NC(=O)c1ccc2ccccc2c1)C(=O)OCC)NC(=O)c1ccc2ccccc2c1 (stereo not given) | 98.3% | 97.9% | 96.7% | 105% | 102% | 105% | 26.4% | – | 121% | –
19 | C=C1C(=O)O[C@H]2[C@H]1CC/C(COC(=O)c1ccc(C#N)cc1)=C\CC[C@@]1(C)O[C@@H]21 | 54.4% | -0.563% (active) | 68.1% | 61.3% | 53.7% | – | 40.8% | 22.9% | -77.7% (active) | -89.6% (active)
20 | O=C(O)c1cccc(S(=O)(=O)c2ccccc2)c1 | 96.8% | 96.8% | 98.6% | 103% | 100% | – | 102% | 108% | 104% | 93.5%
21 | COc1cc(CN(c2ccc(Cl)cc2)C2OC(=O)c3ccccc32)cc(OC)c1OC (stereo not given) | 77.2% | 78.9% | 88.8% | 44.8% | – | 69.1% | 39.7% | 71% | 61.9% | 35%
22 | CS(=O)(=O)OCC(COS(C)(=O)=O)C(c1ccccc1)c1ccccc1 | 96.9% | 103% | 97.9% | 91.2% | 110% | – | 92.3% | 99.4% | 124% | 95.4%
23 | CCC1(C(N)=O)CC2C=CC1CC2 (stereo not given) | 249% | 109% | 114% | 136% | 113% | – | 102% | 171% | 94.8% | 99.1%
24 | COc1cc(C(=O)NNC(=O)c2ccccc2C(=O)O)cc(OC)c1OC | 15.9% | 74.6% | 80.7% | 51.6% | 11.9% | – | 52.7% | 38.8% | 37.5% | 32.2%
25 | C=C1C(=O)O[C@H]2[C@H]1CC/C(C(=O)Nc1ccc(OC)c(C(N)=O)c1O)=C\CC[C@@]1(C)O[C@@H]21 | 73.4% | 61.3% | 108% | 85.1% | 92% | – | 77.8% | 43.1% | 10.7% | 5.78% (active)
26 | CCN(CC)C(=O)C1CCN(C(=O)c2ccccc2)CC1 | 95.1% | 94.1% | 99.4% | 93.3% | 104% | – | 104% | 97.3% | 106% | 90.8%
27 | COc1cc(/C=C/C(=O)c2ccc(Oc3ncnc4ccccc34)cc2)cc(OC)c1OC | 80.3% | 98.5% | 69.5% | 81.9% | 84.5% | – | 73.1% | 82.2% | 109% | 52.7%
28 | C=C1C(=O)O[C@H]2[C@H]1CC/C(COC(=O)c1ccc3ccccc3c1)=C\CC[C@@]1(C)O[C@@H]21 | 2.6% (active) | -82.3% (active) | 45% | -29.2% (active) | 8.67% (active) | – | -52.7% (active) | -85.1% (active) | -71.1% (active) | -77.3% (active)
